Compound activity deposited in PubChem BioAssay by several laboratories.
This is a sample that favours compounds with a hit; in the whole collection about 0.77% have one here.
RmlCD inh 1536: inhibitors of Mycobacterium tuberculosis RmlC and RmlD coupled enzymes. RmlC+RmlD coupled enzyme assay, percent inhibition; primary screen in compound mixtures. inhibition, % at 3.6 µM. actives 0.03% (n = 160,000). AID 1533; in the data active means inhibition mostly above about 34%, no sharp cut-off
Target sequence (P9WH09 whole entry, looked up): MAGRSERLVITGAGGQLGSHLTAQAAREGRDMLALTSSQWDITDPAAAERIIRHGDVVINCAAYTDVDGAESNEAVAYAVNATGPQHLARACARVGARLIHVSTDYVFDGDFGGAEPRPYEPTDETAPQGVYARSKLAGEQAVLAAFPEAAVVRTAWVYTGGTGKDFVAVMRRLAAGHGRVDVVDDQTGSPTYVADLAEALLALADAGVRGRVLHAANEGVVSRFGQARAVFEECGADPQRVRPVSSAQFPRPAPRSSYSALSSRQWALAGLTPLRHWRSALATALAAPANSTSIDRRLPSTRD
Target sequence (P9WH11 whole entry, looked up): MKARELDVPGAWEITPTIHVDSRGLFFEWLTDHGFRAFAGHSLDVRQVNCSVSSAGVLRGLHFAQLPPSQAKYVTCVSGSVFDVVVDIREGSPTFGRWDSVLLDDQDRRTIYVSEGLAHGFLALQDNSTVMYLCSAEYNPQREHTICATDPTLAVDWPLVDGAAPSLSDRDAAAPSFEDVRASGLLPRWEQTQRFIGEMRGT
RecA intein inh: inhibitors of M. tuberculosis RecA intein splicing. actives 0.75% (n = 290,000). cell-free RecA intein splicing, fluorescence. inhibition, % (test concentration not listed). AID 2221; in the data active means inhibition above about 30%;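 further: 0% = vehicle wells and 100% = reference inhibitor control wells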
GFP chromophore: counter-screen GFP chromophore formation inhibition; EC50, µM; actives 83% (n = 2,100); shares compounds with RecA intein inh; AID 434968; cell-free GFP chromophore formation, fluorescence; call rule not given here
An asterisk follows results filed as active; ? = inconclusive; . = no result shown.

SMILES	RmlCD inh 1536	RecA intein inh	GFP chromophore
COCCn1c(SCC(=O)NCCc2ccccc2)nc2c([nH]c3ccccc32)c1=O	.	-1	.
CN(CC(=O)Nc1ccc(C(N)=O)cc1)CC(=O)Nc1ccccc1Cl	8	-4	.
O=C(Nc1cccc(F)c1)c1c(O)c2cccc3c2n(c1=O)CCC3	15	0	.
COc1ccc(/C=C(\NC(=O)c2ccco2)C(=O)NCCc2nc3ccccc3[nH]2)cc1	-1	1	.
Cc1ccc(C(=O)O)cc1NC(=O)C1CCCN1S(=O)(=O)c1cccc2nsnc12 (stereo not given)	-9	-1	.
Cn1c(=O)c([N+](=O)[O-])c(-n2cnc3ccccc32)c2ccccc21	.	63*	22*
COC(CNC(=O)C(=O)Nc1ccc2c(c1)N(S(=O)(=O)c1cccs1)CCC2)OC	.	0	.
O=C(Nc1ccc(Cl)cc1)C(Cl)C(=O)c1ccccc1 (stereo not given)	.	46*	38*
Cc1ccc(CSCC(=O)Nc2c(C)n(C)n(-c3ccccc3)c2=O)cc1	-11	-1	.
N#CC(C#N)=C(C#N)c1ccc(Nc2ccccc2)cc1	.	52*	4.6*
Cc1ccc(CSc2ncnc3c2cnn3-c2ccccc2)cc1	-7	0	.
O=C(NCC1CCOCC1)c1cc(COc2ccc(F)cc2F)on1	.	0	.
CN1CCN(c2nc(-c3ccco3)cc(C(F)(F)F)n2)CC1	-8	-1	.
CCN(CCN(C)C)C(=O)c1ccc2c(c1NCCO)C(=O)c1ccccc1C2=O	-13	48*	?
COc1ccc(C=C2C(=O)c3ccccc3C2=O)cc1O	5	25	.
CCc1ccc(N2CCN(C(=O)c3ccc(OC)c(OC)c3)CC2)cc1	.	1	.
CCCCOc1nc2ccccc2nc1C(C#N)S(=O)(=O)c1ccccc1 (stereo not given)	-3	-3	.
N#Cc1ccccc1Sc1ccccc1C(=O)OCc1nnc(-c2ccccc2)o1	6	8	.
COc1cccc(NC(=O)CN2C(=O)COc3ccc(C)cc32)c1	.	0	.
CCn1nc(NC(=O)c2ccncc2)c2cc3ccccc3nc21	-3	-10	.
Cc1ccc2nc(N3CCN(c4cccc(C)c4C)CC3)c3nnnn3c2c1	9	2	.
CCOc1ccccc1Oc1coc2cc(OC(=O)N(C)C)ccc2c1=O	.	4	.
CCN(CC)CCN1C(=O)C(O)=C(C(C)=O)C1c1ccccc1[N+](=O)[O-] (stereo not given)	.	77*	7.8*
CCOc1cc(C(c2c(C)[nH][nH]c2=O)c2c(C)[nH][nH]c2=O)ccc1OCc1ccc([N+](=O)[O-])cc1	.	99*	0.33*
O=C(C(=C1N(Cc2ccc(Cl)nc2)CCN1Cc1ccc(Cl)nc1)[N+](=O)[O-])C(Cl)Cl	.	76*	6.5*
SMILES	RmlCD inh 1536	RecA intein inh	GFP chromophore
Cc1nn2c(=O)nc3sc4c(c3c2[nH]c1=O)CCCC4	.	-3	.
COc1ccccc1Cn1c(=S)[nH]c2cc(C(=O)N3CCC(C(N)=O)CC3)ccc2c1=O	.	-2	.
CCN(CC)c1ccc(/C=C2/C(=O)N(c3ccc([N+](=O)[O-])cc3)N=C2N2CCOCC2)cc1	-9	-7	.
Cn1cc(Br)c(C(=O)NC2C3CC4CC(C3)CC2C4)n1 (stereo not given)	.	3	.
CC(=O)c1cccc(NC(=O)CSc2nc(=O)n(CCCN3CCOCC3)c3c2CCC3)c1	.	-2	.
Cc1ccccc1-c1nc(CN(C)C(C)c2ccon2)c(C)o1 (stereo not given)	.	39*	13*
Cc1ccc(S(=O)(=O)C(NC(=O)c2ccccc2)=C(Cl)Cl)cc1	.	-6	.
CC/C(C)=N\N=C\c1c(O)n(CC)c2cc(C3=NNC(=O)CC3)ccc12	.	-17	.
COC(=O)CSc1nnc([C@H](Cc2ccccc2)NC(=O)OC(C)(C)C)o1	2	0	.
COc1cc(NCc2ccccc2O)c2ncccc2c1	6	1	.
Cc1cccc(CSc2nnnn2-c2ccccc2)c1	7	7	.
Cc1nnc(NC(=O)c2nc(S(=O)(=O)Cc3ccccc3)ncc2Cl)s1	.	56*	16*
COc1ccc(N(C(=O)CCl)C(C(=O)NC2CCCCC2)c2cccnc2)cc1 (stereo not given)	-7	75*	11*
CCN(CC)CCCn1c2c(c(SCC(=O)Nc3ccc(C)c(F)c3)nc1=O)CCC2	.	0	.
COc1ccc(C(CNC(=O)c2ccc(Br)o2)N2CCN(C)CC2)cc1 (stereo not given)	.	-1	.
COc1ccc(/C=C2\SC(=S)N(CCC(=O)Nc3ccccc3C(=O)O)C2=O)cc1	.	24	.
CC(C)Cc1nc(Cl)c(C#N)c2c1CCCC2	.	1	.
O=Cc1cn(-c2ccccc2)nc1-c1ccccc1	.	2	.
COc1ccccc1CCC(=O)NNC(=O)c1ccccc1	.	1	.
COc1ccc(C(C(=O)NC2CCCCC2)N(C(=O)CCl)c2ccc(OC)cc2)cc1 (stereo not given)	4	8	.
C=CCN(Cc1ccco1)S(=O)(=O)c1ccc(Cl)cc1	.	-2	.
Cc1[nH]n(-c2ccccc2)c(=O)c1/C=N/NC(=O)c1cccc(F)c1	.	11	.
N#Cc1c(-c2ccccc2)ccn(Cc2cccc(Cl)c2)c1=O	5	1	.
CCC(=O)N1CC2(c3ccccc3)CN(C(=O)CC)CC(c3ccccc3)(C1)C2=O	-3	0	.
Cc1cc(-c2[nH]nc3c2C(c2ccc(Cl)cc2)C(C#N)=C(N)O3)c(C)s1 (stereo not given)	.	77*	23*
SMILES	RmlCD inh 1536	RecA intein inh	GFP chromophore
COc1ccc(-c2[nH]nc3c2C(c2ccoc2)C(C#N)=C(N)O3)cc1 (stereo not given)	.	87*	4.7*
O=C1CCN(S(=O)(=O)c2ccc(Cl)cc2)N1	-13	.	.
CCOc1ccc(/C=C2\SC(=S)N(CCC(=O)Nc3ccccc3C(=O)O)C2=O)cc1	.	36*	>38
CCN(CC)c1ccc2c(c1)CCCN2	.	33*	>38
O=C(CCCN1C(=O)/C(=C/c2cccs2)SC1=S)Nc1cccc(O)c1	.	8	.
CCN(c1ccccc1)c1nc(=O)c2cccnc2s1	0	-1	.
Cc1cc(C)c[n+](C2=C([O-])c3ccccc3C(=O)/C2=N\S(=O)(=O)c2cccs2)c1	6	2	.
Cn1c(CCN2CCN(c3ccccn3)CC2)nc2cc(NS(=O)(=O)c3ccc(Cl)cc3)ccc21	.	2	.
O=C(Cc1cc(=O)[nH][nH]1)N/N=C/c1cccc(Cl)c1Cl	-6	94*	11*
CCOC(=O)CNc1nnc(SCC(=O)OCC)[nH]c1=O	.	41*	6.3*
COc1ccc(CNC(=O)CSc2nnc(NC(=O)C3CC3)s2)cc1	.	2	.
CC(C)(C)OC(=O)NCCNC(=O)c1cccs1	7	-1	.
COc1ccc(C(c2c(C)[nH]n(-c3ccccc3)c2=O)c2c(C)[nH]n(-c3ccccc3)c2=O)cc1OC	-13	98*	1.3*
C/C(CC(=O)Nc1cc(C)ccn1)=N\NC(=O)C(=O)NC(C)C	13	64*	39*
COc1ccccc1-c1cc(C(F)(F)F)nc(S(=O)(=O)CCCC(=O)NCc2ccc(F)cc2)n1	-13	47*	7.7*
CCOc1cc(C(c2c(C)[nH][nH]c2=O)c2c(C)[nH][nH]c2=O)cc([N+](=O)[O-])c1O	.	97*	0.45*
